The text below walks through data of publication PMC5913336, “True equilibrium measurement of transcription factor-DNA binding affinities using automated polarization microscopy”.

pKd: −log10 of the molar value.

Sequence of D (Q24533 127-229): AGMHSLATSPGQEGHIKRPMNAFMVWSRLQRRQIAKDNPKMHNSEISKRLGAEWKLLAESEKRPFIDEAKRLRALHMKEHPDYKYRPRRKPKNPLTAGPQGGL

The first assay concerns the target D (Drosophila melanogaster, UniProt Q24533 127-229). Kind of assay: FP; 33 mM phosphate pH 7.0, 90 mM NaCl, 0.01% Tween 20, 0.1 mM DTT, 0.5% agarose; room temperature. Particulars: tags: N-GST (pGEX-6P-1, kept); dsDNA, one strand shown.
For the sequence TACCATTGTTCTTG, the binding signal was 1.36 Kd / Kd of best base at the position.

For GGCCATTGTTCTTG, the binding signal is 1.18 Kd / Kd of best base at the position. On the same count and under the same terms, the value for GACCATTGTCCTTG was 8.08 Kd / Kd of best base at the position; that for GACGATTGTTCTTG was 12.4 Kd / Kd of best base at the position.

Take GACCATTGTTGTTG: the binding signal is 3.32 Kd / Kd of best base at the position. Still for that read-out and setting: then GACCATTATTCTTG, with 14.1 Kd / Kd of best base at the position; and GACCATTGTTCTTC, with 1.12 Kd / Kd of best base at the position. Same read-out and setting: the value for GACCTTTGTTCTTG was 2.8 Kd / Kd of best base at the position.

As for GACCATTGTTCTTA, the binding signal was 1.16 Kd / Kd of best base at the position.

In the case of GACCATTGTTATTG, the binding signal is 3.41 Kd / Kd of best base at the position. On the same count and under the same terms, the value for CACCATTGTTCTTG was 1.12 Kd / Kd of best base at the position; that for GACCATTGTTCGTG was 3.61 Kd / Kd of best base at the position.

For GATCATTGTTCTTG, the binding signal is 2.05 Kd / Kd of best base at the position. Still for that read-out and setting: then GACCATTGTACTTG, with 8.66 Kd / Kd of best base at the position; and GACCCTTGTTCTTG, with 32.5 Kd / Kd of best base at the position; and GACCATTGTTCTTT, with 1.16 Kd / Kd of best base at the position. As to AACCATTGTTCTTG, the binding signal is 1.37 Kd / Kd of best base at the position. As to GTCCATTGTTCTTG, the binding signal was 1.08 Kd / Kd of best base at the position. Still for that read-out and setting: the value for GACCATTGTTCTCG was 1.79 Kd / Kd of best base at the position.

For GACCATGGTTCTTG, the binding signal was 39.1 Kd / Kd of best base at the position. As for GACAATTGTTCTTG, the binding signal was 10.4 Kd / Kd of best base at the position. The same measure, in the same setting: the value for GACCGTTGTTCTTG was 26 Kd / Kd of best base at the position. Same read-out and setting: then GAACATTGTTCTTG, with 10.5 Kd / Kd of best base at the position. Still for that read-out and setting: then GACCATTGCTCTTG, with 46 Kd / Kd of best base at the position; and GACCAGTGTTCTTG, with 33 Kd / Kd of best base at the position.

The pKd is the Kd on a negative log10 scale, so that one unit is a factor of ten. The low end stands for a high Kd, the high end for a low Kd. Turning to GACCATTGTTCTTG, the pKd is around 8.64. Regarding GACCATTGATCTTG, the binding signal was 31.7 Kd / Kd of best base at the position. For GACCAATGTTCTTG, the binding signal was 44.4 Kd / Kd of best base at the position. Still for that read-out and setting: then GACCATTGGTCTTG, with 54.3 Kd / Kd of best base at the position; and GACCATTGTTTTTG, with 2.05 Kd / Kd of best base at the position; and GAGCATTGTTCTTG, with 2.52 Kd / Kd of best base at the position. On the same count and under the same terms, then GACCATTCTTCTTG, with 17.3 Kd / Kd of best base at the position; and GACCATTTTTCTTG, with 40.5 Kd / Kd of best base at the position; and GCCCATTGTTCTTG, with 1.11 Kd / Kd of best base at the position. On the same count and under the same terms, the value for GACTATTGTTCTTG was 2.24 Kd / Kd of best base at the position; that for GACCATTGTTCTAG was 1.95 Kd / Kd of best base at the position. Regarding GACCATTGTTCATG, the binding signal was 2.96 Kd / Kd of best base at the position.

The target in the next assay is T1, Slp1-FL (Drosophila melanogaster, UniProt P32030).
T1 sequence: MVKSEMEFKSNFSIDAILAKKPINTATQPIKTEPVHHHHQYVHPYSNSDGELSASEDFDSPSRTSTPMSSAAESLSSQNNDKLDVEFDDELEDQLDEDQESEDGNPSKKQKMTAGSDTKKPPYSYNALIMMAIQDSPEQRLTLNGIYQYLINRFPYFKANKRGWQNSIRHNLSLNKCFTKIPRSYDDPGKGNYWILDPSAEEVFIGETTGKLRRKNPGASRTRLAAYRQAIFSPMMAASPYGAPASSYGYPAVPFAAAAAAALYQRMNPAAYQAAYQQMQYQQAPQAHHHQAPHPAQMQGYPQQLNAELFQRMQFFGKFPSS
Described as above. The following applies: tags: N-GST (pGEX-6P-1, kept); dsDNA, one strand shown.
For ACGTGGTTACACTTA, the binding signal was 14.4 Kd / Kd of best base at the position. The same measure, in the same setting: the value for ACGGGTTTACACTTA was 20.1 Kd / Kd of best base at the position; that for ACGTGTTTGCACTTA was 23.1 Kd / Kd of best base at the position.
